Assay outcomes (PubChem)
Lamin A splicing = changes lamin A minigene splicing in HeLa cells. HeLa LMNA splicing GFP/RFP minigene ratio, 48 h. Potency, µM (titrated, usually from 46.1 µM), inactives show at the top dose ratio change, negative = inhibition, hits mostly inhibitors. hit rate 0.01% among 200,000; active = well fitted inhibition curve with a large enough effect in the signal ratio, with a control signal flat, not every such curve was filed as active; inconclusive = small, poorly fitted or top-dose-only effect, or effect the other way, or a change in a side signal; the % refers to the signal ratio
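Read-out is the ratio of GFP to DsRed2 object intensity, acquired by 488 nm laser-scanning cytometry on HeLa lamin A-EGFP minigene reporter cells. Compound incubation 48 hrs at 37 °C in Opti-MEM with 2% FBS; DMSO 0.5% final.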
IMPase Li cell = membrane-permeable IMPase blocker, potentiated with lithium; hit rate 0.35% among 210,000; CHO-M1 cells, IP1 TR-FRET (IP-One), carbachol + lithium; Potency, µM (titrated, usually from 59.4 µM), for the others: top-dose activity, negative = IMPase inhibition, actives largely listed as inhibitors; active = well fitted curve in the direction sought with a large enough effect; inconclusive = small, poorly fitted or top-dose-only effect, or another doubt; inactive = no such curve, though single readings can be large; an effect the other way counts as inactive or inconclusive;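 also: IP1 builds up when IMPase is blocked and the TR-FRET signal falls; plate controls were basal vehicle for no effect and high inhibitor control for full effect; nearly all actives have a fitted effect of over 50% in size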
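Steps: plate 2000 CHO-M1 cells per well and culture 16–30 h; add compound and lithium; incubate 30 min, 37C; add d2-IP1 tracer and Eu cryptate anti-IP1 antibody in lysis buffer; read after 10 min at room temperature.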
KinaseGlo FLuc = blocks Kinase-Glo luciferase, a counter-screen artifact; Q27757; Kinase-Glo luciferase, ATP luminescence, 8 min; Potency, µM (doses to about 38.3 µM), for inactives: at the highest dose activity change, negative = inhibition, hits mostly inhibitors; hit rate 0.28% among 200,000; active = well fitted curve in the direction sought with a large enough effect; inconclusive = small, poorly fitted or top-dose-only effect, or another doubt; inactive = no such curve, though single readings can be large; an effect the other way counts as inactive or inconclusive; also: nearly all actives have a fitted effect of over 60% in size
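Luminescence was the read-out, taken after 8-minute incubation at ambient temperature. Luciferase turned over luciferin with 10 uM ATP in imidazole pH 7.2 buffer containing KCl, MgCl2, Tween 20 and BSA.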
ALDH1A1 inh = blocks purified human ALDH1A1 activity; P00352; Purified ALDH1A1, NADH fluorescence, propionaldehyde substrate; Potency, µM (series often up to 75.3 µM), for inactives: at the highest dose activity, negative = inhibition, actives largely listed as inhibitors; hit rate 7.3% among 220,000;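 also: plate controls were no enzyme wells and a reference inhibitor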
HPGD inh = HPGD (human) dehydrogenase inhibition; purified HPGD, NADH fluorescence kinetic, PGE2 substrate; Potency, µM, without a hit: at the highest dose activity change, negative = inhibition, hits mostly inhibitors; hit rate 4.3% among 150,000
Target sequence (P15428 whole entry, looked up): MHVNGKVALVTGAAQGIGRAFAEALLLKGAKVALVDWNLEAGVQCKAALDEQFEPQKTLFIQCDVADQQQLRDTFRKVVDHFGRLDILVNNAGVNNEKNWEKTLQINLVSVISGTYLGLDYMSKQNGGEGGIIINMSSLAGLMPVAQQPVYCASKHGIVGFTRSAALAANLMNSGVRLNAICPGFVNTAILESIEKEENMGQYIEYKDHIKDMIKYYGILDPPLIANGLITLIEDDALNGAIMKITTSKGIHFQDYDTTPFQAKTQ
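20 nM HPGD preincubated 15 min at room temperature with compound in 50 mM Tris-HCl pH 8, 0.01% Tween 20. Started with 1 mM NAD+ and 30 uM prostaglandin E2; NADH fluorescence (360/450 nm) read 5 times over 30-s intervals, last minus first.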
Active calls of the source: *; ? = inconclusive; / = no result given; [ ] = remark or other dose. In the library only some 9% were active in any assay of this set; here they are far more common. Unless noted, calls follow the shape of the dose curve; as a rule, active = well fitted inhibition curve with a large enough effect (not every such curve was filed as active); inconclusive = small, poorly fitted or top-dose-only effect, or another doubt; inactive = no such curve, though single readings can be large or run the other way. Unless noted, % is scaled to controls: 0 for no effect and ±100 for the full control effect; potency is read from the fitted curve at half-maximal effect.

SMILES	Lamin A splicing	IMPase Li cell	KinaseGlo FLuc	ALDH1A1 inh	HPGD inh
CCOc1cc(N2CCOCC2)c(OCC)cc1NC(=O)c1ccc(OC(C)C)cc1	/	6%	2%	-4%	/
COc1ccc(C(=O)NNC(=O)CSc2nnc(C)n2CC2CCCO2)cc1 (stereo not drawn)	-3%[46 µM]	6%	-2%	-4%	/
COCCNc1nnc(SCC(=O)NNC(=O)c2ccccc2)s1	/	-8%	-3%	8%	/
COC(=O)[C@H](Cc1ccccc1)NC(=O)O[C@@H]1C(=O)c2cc(Br)ccc2O[C@H]1c1ccc2c(c1)OCO2	/	13%	0%	?	-8%
O=C(CCC(=O)Nc1ccccc1)NNC(=O)COc1ccccc1	8%	3%	-3%	13%	-5%
Cc1ccc(C(=O)NCC(=O)NCC(=O)OCC(=O)c2ccc([N+](=O)[O-])cc2)cc1	14%	-9%[38.3 µM]	-3%	1µM*	-14%
O=C(O)c1cc(S(=O)(=O)NCc2ccco2)c(Cl)cc1Cl	0%	-16%[38.3 µM]	-1%	20µM*	-18%
O=C(COc1ccc2ccccc2c1)NCCNC(=O)COc1ccc2ccccc2c1	9%	13µM*	2%	-3%	-12%
CCc1ccc(C2CC(c3ccco3)=NN2S(C)(=O)=O)cc1 (stereo not drawn)	13%[0.0737 µM]	-1%[38.3 µM]	11µM*	?	-4%
O=C(Cn1nnc2ccccc21)Nc1ccc(Cl)cn1	-6%[46 µM]	2%	-1%	3%	/
CC(C)CC(=O)Nc1nc(=S)ss1	-6%	24%[38.3 µM]	-1%	3.5µM*	14µM*
O=C(/C=C/c1ccccc1Cl)c1cccnc1	?	37%[38.3 µM]	12%	14µM*	28µM*
CC(C)c1ccc(NC(=O)C2CC(=O)N=C(N)S2)cc1 (stereo not drawn)	10%	7%[38.3 µM]	-4%	18µM*	-1%
CN(C(=O)COC(=O)c1nc(Cl)c(Cl)c(Cl)c1Cl)C1CCS(=O)(=O)C1 (stereo not drawn)	/	-9%	1%	-13%	/
c1ccc(-c2noc(CSc3nnc(Cc4cccs4)n3-c3ccccc3)n2)cc1	?	12%	2%	?	-1%
Cc1ccc(NC(=O)/C=C/C(=O)O)c([N+](=O)[O-])c1	-3%	0%	3%	18µM*	-7%
O=C(Nc1cccc(S(=O)(=O)N2CCCCC2)c1)c1ccc2c(=O)n3c(nc2c1)CCCCC3	?	/	/	2.5µM*	/
O=c1[nH]c(SCc2cccc([N+](=O)[O-])c2)nc2nc[nH]c12	/	2%	-2%[7.66 µM]	3%[13.5 µM]	-4%
Cc1[nH][nH]c(=O)c1C(c1ccc(-c2ccc(Cl)c(Cl)c2)o1)c1c(C)[nH][nH]c1=O	-10%	18%[38.3 µM]	-3%	10µM*	?
Clc1ccc(OCc2nn3c(C4CCCCC4)nnc3s2)c(Cl)c1	?	-6%[38.3 µM]	-2%	?	2.8µM*
Cc1ccsc1/C=C1\SC(N2CC(C)OC(C)C2)=NC1=O (stereo not drawn)	-18%	10%	-1%	18µM*	-16%
Cc1cc(Cl)nc2ccc(Cc3ccc4nc(Cl)cc(C)c4c3)cc12	/	16%	-2%[7.66 µM]	5%[13.5 µM]	-9%
Cc1cccc(NC(=O)NCCc2ccc(Cl)cc2)c1	6%[46 µM]	4%	0%	35µM*	/
CN(C)S(=O)(=O)c1ccc(NC(=O)CN2CCCc3ccccc32)cc1	/	13%	1%	18µM*	/
COc1cc(O)oc1C=Nc1ccc(Cl)cc1	-6%	-8%[38.3 µM]	-10%	?	-13%
SMILES	Lamin A splicing	IMPase Li cell	KinaseGlo FLuc	ALDH1A1 inh	HPGD inh
Cn1cnc(S(=O)(=O)N2CCC(C(=O)Nc3ccc(OC(F)(F)F)cc3)CC2)c1	-2%[46 µM]	/	/	/	/
Cc1ccc(C(=O)Nc2sc(C)c(-c3ccccc3)c2C(N)=O)cc1[N+](=O)[O-]	5%	13%[38.3 µM]	-6%	10µM*	25µM*
Cc1cc(C)c2c(=O)n(CC(=O)NCCCN3CCN(c4ccccc4F)CC3)sc2n1	-9%	50%[38.3 µM]	11µM*	3.5µM*	?
O=C(COc1cccc2ccccc12)N/N=C/c1ccncc1	3%[46 µM]	2%	1%	3%	/
O=C(NC1=NCCS1)C1COc2ccccc2O1 (stereo not drawn)	9%	2%[38.3 µM]	7.9µM*	-9%	-7%
COc1ccccc1/C=C1\S/C(=N/NC(=O)c2cccc(Br)c2)NC1=O	?	-6%[38.3 µM]	-1%	-7%	11µM*
